From PubChem BioAssay AID588413 (Sanford-Burnham Center for Chemical Genomics, 2011)
The campaign covered roughly 340,000 compounds. About 2,500 (0.74%) were called active. This is one part of a sample in which actives are shown more often than they occur. Values without a mark were called inactive.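 Rule for the calls: active = inhibition above about 55% (limit read from the data); inactive = the rest.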

Assay: Gli-Sufu pathway antagonists, primary screen, luciferase luminescence, Sufu-KO-LIGHT cells, uHTS (AID 588413);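 note: 0% = DMSO-treated cells and 100% = wells with medium but no cells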
Conditions: Sufu-KO-LIGHT fibroblasts, Gli luciferase reporter luminescence; at 5 µM; stronger effect = higher value
`COC(=O)c1cccc(NC(=O)c2cccc(N3C(=O)CCC3=O)c2)c1` showed an inhibition of 8.09%. Compound `O=C1[C@@H](c2ccccc2)[C@@H](c2ccccc2)N1c1cccnc1` has an inhibition of 7.59%. In the case of `C[C@H](CO)N1C[C@H](C)[C@@H](CN(C)Cc2ccc(-c3ccccc3)cc2)Oc2ccc(NC(=O)Cn3cnnn3)cc2C1=O`, the inhibition is reported as -7.22%. For `Cc1ccc(N=Cc2c(O)n(-c3nccs3)c(=O)c3ccccc23)c(C)c1`, the inhibition was -4.34%. In the case of `O=C(C(c1ccccc1)c1ccccc1)N1CCN(CC(O)COc2ccccc2)CC1` (configuration not stated), the inhibition is reported as 3.62%. Work on `O=C(COc1cccnc1[N+](=O)[O-])Nc1ccc(Cl)cc1F` yielded an inhibition of -19.8%. For `C=CCSc1nc2c(c(=O)[nH]1)C(C(C)C)C(C#N)=C(N)O2` (configuration not stated), the inhibition was -7.54%. Compound `CC(C)c1ccc(Cc2nnc(NCCCO)[nH]c2=O)cc1` has an inhibition of -3.48%. For `C=CCOC(=O)C1=C[C@@H](c2ccc3c(c2)OCO3)C[C@@H](OCCCCO)O1`, the inhibition was 98.8% (active). In the case of `COc1ccc(-c2c(C#Cc3ccsc3)c3cc(-c4ccc(CN5CCOCC5)cc4)ccc3n2C)cc1`, the inhibition is reported as 9.39%. In the case of `CCC(C)Cn1c(O)cc2nn(-c3nc4ccccc4s3)c(=O)c-2c1C` (configuration not stated), the inhibition is reported as 83.4% (active). For `CCN(CC(=O)Nc1cc(Cl)ccc1C)C(=O)CSCc1ccc(C)cc1`, the inhibition was 62.8% (active). Compound `Cc1ccc(-n2ncc3c(=O)n(-c4ccc(C)c(C)c4)c(-c4ccco4)nc32)cc1` has an inhibition of 4.8%. With `COc1cccc(Oc2ccc(N)cc2)c1` the inhibition was -23.1%. Work on `Cc1sc2nc(SCCO)n(-c3ccccc3)c(=O)c2c1C` yielded an inhibition of 3.29%. For `CCCc1nc(N)nc2c1C(=O)CC(C)(C)C2`, the inhibition was 77.6% (active). `COc1ccc(C(=O)NCC(=O)N/N=C/c2cccnc2)cc1` showed an inhibition of -0.02%. Work on `COC(=O)c1ccc(NCc2cc(O)ccc2O)cc1` yielded an inhibition of 3.08%. `CCOC(=O)C1(CCOC)CCN(Cc2cc3ccccc3s2)CC1` gave an inhibition of -4.84%. `COC(=O)c1cc(=O)n(-c2c(Cl)cc(C(F)(F)F)cc2Cl)[nH]1` showed an inhibition of 5.78%. Work on `COc1ccc(C(=O)Nc2ccnn2C2CCN(Cc3ccncc3)CC2)cc1` yielded an inhibition of -4.23%. With `Cc1cc(C(=O)N/N=C/c2ccccn2)c2ccccc2n1` the inhibition was 1.36%. In the case of `Cc1cc([N+](=O)[O-])c(-c2ccc(/C=N/n3cnnc3)o2)cc1Cl`, the inhibition is reported as 95.2% (active). With `COc1cccc(/C=N/Nc2ncc(C(F)(F)F)cc2Cl)c1O` the inhibition was 59.1% (active). In the case of `CC(=O)OCC(COC(C)=O)OC(C)=O`, the inhibition is reported as -14.9%. `Cn1c(=O)c2c(nc(NCc3ccccc3)n2CC(N)=O)n(C)c1=O` showed an inhibition of 0.59%. Compound `CCOC(=O)c1[nH]c2ccccc2c1N=C(C)N(CC)CC` has an inhibition of 4.83%. For `COc1ccc(-n2c(SCC(=O)Nc3ccc4c(c3)OCO4)nnc2C(C)N2CCCCC2)cc1` (configuration not stated), the inhibition was 7.4%. With `CCOc1cccc(NC(=O)Cn2nc(-c3ccc4c(c3)OCCO4)ccc2=O)c1` the inhibition was -1.4%. For `CCC(Cc1ccccc1)NC(=O)C1CCCCC1` (configuration not stated), the inhibition was 63.1% (active). With `CC1CC2=C(CC1/C=N/NC(N)=S)C(C)(C)CCC2` (configuration not stated) the inhibition was 72.7% (active). With `Cc1ccc(F)c(NC(=O)CCc2ccccc2)c1` the inhibition was -20.7%. `CCCOc1ccc(Cc2c(O)nc(SC)[nH]c2=O)cc1C` gave an inhibition of -2.99%. `CC(CN1CCC(n2nccc2NC(=O)C2CCCC2)CC1)c1ccccc1` (configuration not stated) gave an inhibition of 8.83%. `CCCCn1nc(C(=O)OCC(=O)Nc2sccc2C(N)=O)c2ccccc2c1=O` gave an inhibition of -33%. Compound `COc1ccc(OC)c(CN2C(=O)CCC2(C)C(=O)NC2CCCCCC2)c1` (configuration not stated) has an inhibition of 23.4%. With `C/C(=N\NC(=O)c1ccccc1F)c1ccccn1` the inhibition was 58.4% (active). In the case of `CC(C)C(C)NC(=O)COc1nc2ccccc2nc1N(C)C1CCCCC1` (configuration not stated), the inhibition is reported as -2.52%. Compound `CCc1cc2cc(OC)ccc2nc1SCC(=O)Nc1cc(OC)c(OC)cc1C(=O)O` has an inhibition of -8.77%. In the case of `COc1cccc(OCc2cc(C(=O)N3CCN(C(=O)c4ccco4)CC3)no2)c1`, the inhibition is reported as -5.15%. For `COc1cccc(-n2cc(C(=O)O)c3ccccc3c2=O)c1`, the inhibition was 59.2% (active). For `CSc1ccccc1NC(=O)Cc1ccc(Br)cc1`, the inhibition was 1.53%. Work on `CCCCn1nc(C(=O)Nc2cccc(C(=O)NC3CC3)c2)c2ccccc2c1=O` yielded an inhibition of -0.59%. In the case of `CN(/N=C/c1ccccc1)C(=S)c1ccccc1`, the inhibition is reported as 2.13%. With `O=C1Nc2ccc(Br)cc2/C1=N/N=C/C1=C(N2CCOCC2)C(=C\c2ccccc2)/CC1` the inhibition was 20.5%. Work on `Cc1cc(C)c(NC(=O)CSc2nc3ccncc3[nH]2)c(C)c1` yielded an inhibition of -7.29%. With `CCCCCN(C(=O)NC(=O)Nc1cccc(C)c1C)S(C)(=O)=O` the inhibition was -3.52%. Work on `CCOc1ccc(/C=N/NC(=O)CSc2ccccn2)cc1O` yielded an inhibition of 4.66%. `COC(=O)c1sc(NC(=S)NC(=O)c2ccc(C)cc2)nc1C` gave an inhibition of -41.9%. `N#Cc1ccsc1NC(=O)CN1CCN(S(=O)(=O)c2cc(Cl)ccc2Cl)CC1` showed an inhibition of 1.78%. With `CC(=O)c1ccc(Oc2cc(C)nc(-n3nc(C)cc3C)n2)cc1` the inhibition was 30.8%. Compound `CCCOc1ccc(Cn2c(O)cc(=O)[nH]c2=O)cc1` has an inhibition of 9.29%. In the case of `Nc1ccc(C(=O)N2CCN(S(=O)(=O)c3ccc(Cl)cc3)CC2)cc1[N+](=O)[O-]`, the inhibition is reported as 98.7% (active). `COc1ccc(CCNc2ncnc3c2nnn3Cc2ccccc2)cc1` gave an inhibition of 4.12%. `O=C(Nc1ccnn1C1CCN(Cc2cccc(OCCO)c2)CC1)C1CCCC1` gave an inhibition of 10.8%. In the case of `O=C(CSc1cccc2cccnc12)N/N=C/c1cccnc1`, the inhibition is reported as 71% (active). In the case of `CS(=O)(=O)N1CCCC(C(=O)Nc2ccccc2C(F)(F)F)C1` (configuration not stated), the inhibition is reported as -2.21%. For `COc1ccc(/C=N/N=C2/C(=O)Nc3ccccc32)cc1O`, the inhibition was 58.7% (active). For `COc1ccc2nc(SCC(=O)Nc3c(C)cc(C)cc3C)[nH]c2c1`, the inhibition was 82.7% (active). Work on `CNCC(O)c1ccc(O)c(O)c1` (configuration not stated) yielded an inhibition of -2.95%. In the case of `CC(C)Nc1nnc(SCC(=O)/C=C2\N(C)c3ccccc3C2(C)C)s1`, the inhibition is reported as 2.92%. For `COc1cc(C2C3C(=O)N(c4ccccc4)C(=O)C3ON2c2ccccc2)ccc1O` (configuration not stated), the inhibition was 1.38%. Compound `CSc1ncccc1C(=O)NCc1ccccc1Cl` has an inhibition of -8.35%. With `C=CCn1c(C)cc(C2=NNC(=NCC)SC2)c1C` the inhibition was 93% (active). In the case of `COC(C[C@@H](O)C[C@H](O)[C@H](C)OCc1ccccc1)OC`, the inhibition is reported as 7.28%. Compound `O=C(N/C(=C\c1ccc([N+](=O)[O-])cc1)C(=O)N1CCOCC1)c1cccc(Br)c1` has an inhibition of 14.4%. For `COc1cc(OC)nc(N/N=C(\c2ccccc2)c2ccncc2)n1`, the inhibition was 7.9%.
